Laboratory results taken from PubChem BioAssay (NCI).
The panel holds about 79,000 compounds, 15% with a hit somewhere; the sample as a whole holds those more often. Calls of active or inactive are those of the source. No stated cut-off is given here; in the data, active means growth inhibition above about 70%; inactive means the rest.

Assays:
[1] = NCI Yeast Anticancer Drug Screen. Data for the rad50 strain (AID 155);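 further: 0% = growth of vehicle-only cultures of the same strain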; conditions: S. cerevisiae rad50 strain growth inhibition, stronger effect = higher value
Summary of the method: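 DNA repair mutant yeast, compound exposure, growth read-out; inhibition is taken relative to vehicle.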

[2] = NCI Yeast Anticancer Drug Screen. Data for the mec2-1 strain (AID 157); conditions: S. cerevisiae mec2-1 strain, stronger effect = higher value
Summary of the method: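 Test agents were screened against the mec2-1 yeast strain, with defined DNA repair or cell cycle alteration. Growth was scored as inhibition against vehicle-only controls.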

[3] = NCI Yeast Anticancer Drug Screen. Data for the sgs1 mgt1 strain (AID 161);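 further: 0% = growth of cultures given vehicle only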; conditions: S. cerevisiae sgs1 mgt1 strain, stronger effect = higher value
Summary of the method: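 Inhibition of yeast growth, normalised to vehicle-treated controls, is reported for a strain bearing genetic alterations in DNA damage repair.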

[4] = NCI Yeast Anticancer Drug Screen. Data for the cln2 rad14 strain (AID 165);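 further: 0% = growth equal to vehicle treated cultures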; conditions: S. cerevisiae cln2 rad14 strain, stronger effect = higher value
Summary of the method: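 Growth of compound-exposed yeast (cln2 rad14 genotype) measured and expressed as inhibition relative to vehicle.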

[5] = NCI Yeast Anticancer Drug Screen. Data for the bub3 strain (AID 167); conditions: S. cerevisiae bub3 mutant strain, stronger effect = higher value
Summary of the method: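 In this screen, a yeast mutant lacking normal mitotic checkpoint function is challenged with compound. Relative growth versus vehicle gives the inhibition value.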

[6] = NCI Yeast Anticancer Drug Screen. Data for the mlh1 rad18 strain (AID 175); conditions: S. cerevisiae mlh1 rad18 strain growth inhibition, stronger effect = higher value
Summary of the method: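 In this whole-cell yeast screen, a strain with altered DNA damage repair is challenged with compound, and its growth is measured against matched vehicle-treated controls.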

[7] = at 5.0 µM (retest, dose inferred, filed as 0.5)
[8] = at 50.0 µM (retest, dose inferred, filed as 5.0)

Measured: growth inhibition

CCc1cccc(C)c1NC(=O)/C(Cl)=C(\Cl)C(=O)O
inactive: [1]; [7] 67% | [2]; [7] 65% | [3]; [7] 67% | [4]; [7] 54% | [6]; [7] 53%
active: [1]; [8] 99% | [1]; at 50.0 µM 99.4% | [2]; [8] 100% | [2]; at 50.0 µM 99.5% | [3]; [8] 100% | [3]; at 50.0 µM 99.7% | [4]; [8] 99% | [4]; at 50.0 µM 99.1% | [5]; [7] 94% | [5]; [8] 100% | [5]; at 50.0 µM 99.5% | [6]; [8] 100% | [6]; at 50.0 µM 99.4%

C(=P(c1ccccc1)(c1ccccc1)c1ccccc1)[P+](c1ccccc1)(c1ccccc1)c1ccccc1
active: [1]; [7] 98% | [1]; [8] 99% | [1]; at 50.0 µM 99.3% | [2]; [7] 99% | [2]; [8] 100% | [2]; at 50.0 µM 99.3% | [3]; [7] 99% | [3]; [8] 99% | [3]; at 50.0 µM 99.3% | [4]; [7] 98% | [4]; [8] 99% | [4]; at 50.0 µM 98.7% | [5]; [7] 98% | [5]; [8] 99% | [5]; at 50.0 µM 99% | [6]; [7] 99% | [6]; [8] 99% | [6]; at 50.0 µM 99.2%

CCOC(=O)N1CCN(CCCCCCOc2ccc(C(C)(C)C)cc2)CC1
active: [1]; [8] 82% | [1]; at 50.0 µM 93.5% | [2]; [8] 87% | [2]; at 50.0 µM 96% | [3]; [8] 97% | [3]; at 50.0 µM 98.1% | [4]; at 50.0 µM 94.5% | [5]; [8] 76% | [5]; at 50.0 µM 96.7% | [6]; [8] 97% | [6]; at 50.0 µM 98.6%
inactive: [1]; [7] 3% | [2]; [7] 28% | [3]; [7] 31% | [4]; [7] 12% | [4]; [8] 61% | [5]; [7] 7% | [6]; [7] 38%

COc1ccc2c(c1)CCCN2CCCCCCCCCCN1CCCCC1
inactive: [1]; [7] 13% | [1]; [8] 38% | [2]; [7] 7% | [2]; [8] 34% | [2]; at 50.0 µM 56.9% | [3]; [7] 36% | [4]; [7] 28% | [4]; [8] 28% | [5]; [7] 35% | [5]; [8] 60% | [5]; at 50.0 µM 59.8% | [6]; [7] 25% | [6]; [8] 25% | [6]; at 50.0 µM 61.4%
active: [1]; at 50.0 µM 71.3% | [3]; [8] 73% | [3]; at 50.0 µM 80.8% | [4]; at 50.0 µM 71.2%

CCCCCCCCCCCC(=O)Oc1c(Cl)c(Cl)c(C#N)c(Cl)c1Cl
active: [1]; at 50.0 µM 70.7% | [6]; at 50.0 µM 86.7%
inactive: [1]; [7] 5% | [1]; [8] 0% | [2]; [7] 2% | [2]; [8] 3% | [2]; at 50.0 µM 23.4% | [3]; [7] 5% | [3]; [8] 7% | [3]; at 50.0 µM 60.9% | [4]; [7] 12% | [4]; [8] -1% | [4]; at 50.0 µM 48.6% | [5]; [7] 1% | [5]; [8] -1% | [5]; at 50.0 µM 8.7% | [6]; [7] 5% | [6]; [8] 13%

COc1cccc(C2c3cc4c(cc3OC(NNc3ccccc3)C2C)OCO4)c1O (stereo not given)
inactive: [1]; [7] -8% | [2]; [7] -5% | [3]; [7] 1% | [4]; [7] 19% | [5]; [7] -8% | [6]; [7] 27%
active: [1]; [8] 88% | [1]; at 50.0 µM 94% | [2]; [8] 79% | [2]; at 50.0 µM 95.3% | [3]; [8] 93% | [3]; at 50.0 µM 95.8% | [4]; [8] 88% | [4]; at 50.0 µM 94.2% | [5]; [8] 97% | [5]; at 50.0 µM 96.8% | [6]; [8] 91% | [6]; at 50.0 µM 95.7%

COc1ccc(C2SC(N)=Nc3c2c(C)nn3C(=O)c2ccccc2O)cc1OC (stereo not given)
inactive: [1]; [7] -9% | [1]; at 50.0 µM 53.3% | [2]; [7] -15% | [2]; at 50.0 µM 35.2% | [3]; [7] -8% | [4]; [7] -20% | [4]; [8] 24% | [4]; at 50.0 µM -19% | [5]; [7] -19% | [5]; [8] 31% | [6]; [7] 1% | [6]; at 50.0 µM 65.5%
active: [1]; [8] 74% | [2]; [8] 81% | [3]; [8] 70% | [3]; at 50.0 µM 75.3% | [5]; at 50.0 µM 74.3% | [6]; [8] 91%

CCCCC(O)CCCC
active: [5]; [8] 91%
inactive: [1]; [7] 13% | [1]; [8] 17% | [1]; at 50.0 µM 4.55% | [2]; [7] 14% | [2]; [8] 18% | [2]; at 50.0 µM 8.65% | [3]; [7] -5% | [3]; [8] 9% | [3]; at 50.0 µM 15.8% | [4]; [7] 3% | [4]; [8] 13% | [4]; at 50.0 µM 22.2% | [5]; [7] 43% | [5]; at 50.0 µM 64.2% | [6]; [7] 31% | [6]; [8] 25% | [6]; at 50.0 µM -7.1%

CCCCCCCCCCSC(=NCC)NCC
active: [1]; [8] 99% | [2]; [8] 99% | [3]; [8] 99% | [4]; [8] 99% | [4]; at 50.0 µM 77.3% | [5]; [8] 99% | [6]; [8] 99% | [6]; at 50.0 µM 99.5%
inactive: [1]; [7] 2% | [1]; at 50.0 µM 66.9% | [2]; [7] 4% | [2]; at 50.0 µM 49.9% | [3]; [7] 51% | [3]; at 50.0 µM 46.7% | [4]; [7] -6% | [5]; [7] 27% | [5]; at 50.0 µM 59% | [6]; [7] 0%

COc1ccc(/C=C/c2cc(OC)c(OC)c(OC)c2)cc1O[Si](C)(C)C(C)(C)C
inactive: [1]; [7] 1% | [1]; [8] -9% | [1]; at 50.0 µM -2.65% | [2]; [7] 0% | [2]; [8] -3% | [2]; at 50.0 µM -1.75% | [3]; [7] -1% | [3]; [8] -5% | [3]; at 50.0 µM 13.6% | [4]; [7] 1% | [4]; [8] -4% | [4]; at 50.0 µM 53.2% | [5]; [7] -1% | [5]; [8] -7% | [5]; at 50.0 µM -37.5% | [6]; [7] 1% | [6]; [8] -6% | [6]; at 50.0 µM -4.45%
